Laboratory results as given in PubChem BioAssay AID1159580 (chemical genetic matrix, 2015).
Out of some 5,500 compounds screened, about 2,000 (36%) were called active. Another 18% or so got no clear call; they are omitted. Some of the results follow. Values without a mark were called inactive. No stated cut-off is given here; in the data, active means normalized growth mostly below about 0.91 (no sharp cut-off); inconclusive means no clear call, values can overlap the other calls; inactive means mostly above about 0.92.

Assay: chemical genetic growth profiling, strain panel (AID 1159580);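 further: tested at 20 µM; growth read once vehicle control cultures reached saturation at 30 °C; 1 = growth at the plate median or of vehicle wells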
Settings: growth OD

Compound: COc1cc(O)c2c(=O)c(O)c(-c3ccc(O)c(O)c3)oc2c1
- normalized growth (S. cerevisiae deletion strains, locus YJR075W, strain HOC1, stronger effect = lower value): 0.987
- normalized growth (S. cerevisiae deletion strains, locus YKL009W, strain mrt4, stronger effect = lower value): 1.02
- normalized growth (S. cerevisiae deletion strains, locus YKL068W, stronger effect = lower value): 1
- normalized growth (S. cerevisiae deletion strains, locus YKL085W, strain MDH1 (second series), stronger effect = lower value): 0.994
- normalized growth (S. cerevisiae deletion strains, locus YKL085W, strain MDH1, stronger effect = lower value): 0.994
- normalized growth (S. cerevisiae deletion strains, locus YKL160W, strain elf1, stronger effect = lower value): 0.84 (active)
- normalized growth (S. cerevisiae deletion strains, locus YKL190W, strain CNB1, stronger effect = lower value): 0.997
- normalized growth (S. cerevisiae deletion strains, locus YKR001C, strain vps1, stronger effect = lower value): 0.996
- normalized growth (S. cerevisiae deletion strains, locus YKR026C, strain gcn3, stronger effect = lower value): 0.945
- normalized growth (S. cerevisiae deletion strains, locus YKR091W, strain srl3, stronger effect = lower value): 0.961
- normalized growth (S. cerevisiae deletion strains, locus YLL001W, strain dnm1, stronger effect = lower value): 0.782 (active)
- normalized growth (S. cerevisiae deletion strains, locus YLL026W, stronger effect = lower value): 0.934
- normalized growth (S. cerevisiae deletion strains, locus YLL041C, strain sdh2, stronger effect = lower value): 0.928
- normalized growth (S. cerevisiae deletion strains, locus YLR027C, strain aat2, stronger effect = lower value): 0.843 (active)
- normalized growth (S. cerevisiae deletion strains, locus YLR039C, strain RIC1, stronger effect = lower value): 0.785
- normalized growth (S. cerevisiae deletion strains, locus YLR058C, strain SHM2, stronger effect = lower value): 0.827 (active)
- normalized growth (S. cerevisiae deletion strains, locus YLR102C, strain apc9, stronger effect = lower value): 1.02
- normalized growth (S. cerevisiae deletion strains, locus YLR221C, strain rsa3, stronger effect = lower value): 0.779 (active)
- normalized growth (S. cerevisiae deletion strains, locus YLR258W, strain gsy2, stronger effect = lower value): 0.854 (active)
- normalized growth (S. cerevisiae deletion strains, locus YLR262C, strain YPT6 (second series), stronger effect = lower value): 0.565 (active)
- normalized growth (S. cerevisiae deletion strains, locus YLR262C, strain YPT6, stronger effect = lower value): 0.91
- normalized growth (S. cerevisiae deletion strains, locus YLR268W, strain sec22, stronger effect = lower value): 0.968
- normalized growth (S. cerevisiae deletion strains, locus YLR320W, strain mms22, stronger effect = lower value): 0.758 (active)
- normalized growth (S. cerevisiae deletion strains, locus YLR330W, strain CHS5, stronger effect = lower value): 0.99
- normalized growth (S. cerevisiae deletion strains, locus YLR342W, strain FKS1 (second series), stronger effect = lower value): 0.898
- normalized growth (S. cerevisiae deletion strains, locus YLR342W, strain FKS1, stronger effect = lower value): 0.643 (active)
- normalized growth (S. cerevisiae deletion strains, locus YLR357W, strain rsc2, stronger effect = lower value): 0.678 (active)
- normalized growth (S. cerevisiae deletion strains, locus YLR370C, strain arc18, stronger effect = lower value): 0.813 (active)
- normalized growth (S. cerevisiae deletion strains, locus YLR371W, strain rom2, stronger effect = lower value): 0.962
- normalized growth (S. cerevisiae deletion strains, locus YLR384C, strain iki3, stronger effect = lower value): 0.936
- normalized growth (S. cerevisiae deletion strains, locus YLR418C, strain cdc73, stronger effect = lower value): 0.957
- normalized growth (S. cerevisiae deletion strains, locus YML016C, strain PPZ1, stronger effect = lower value): 0.915 (active)
- normalized growth (S. cerevisiae deletion strains, locus YML032C, strain rad52, stronger effect = lower value): 1.02
- normalized growth (S. cerevisiae deletion strains, locus YML120C, strain ndi1, stronger effect = lower value): 0.879 (active)
- normalized growth (S. cerevisiae deletion strains, locus YML124C, strain tub3, stronger effect = lower value): 1.02
- normalized growth (S. cerevisiae deletion strains, locus YMR058W, strain fet3, stronger effect = lower value): 0.247 (active)
- normalized growth (S. cerevisiae deletion strains, locus YMR078C, strain ctf18, stronger effect = lower value): 1.02
- normalized growth (S. cerevisiae deletion strains, locus YMR125W, strain sto1, stronger effect = lower value): 1
- normalized growth (S. cerevisiae deletion strains, locus YMR129W, stronger effect = lower value): 0.927
- normalized growth (S. cerevisiae deletion strains, locus YMR205C, strain PFK2, stronger effect = lower value): 0.658 (active)
- normalized growth (S. cerevisiae deletion strains, locus YMR223W, strain ubp8, stronger effect = lower value): 1
- normalized growth (S. cerevisiae deletion strains, locus YMR231W, strain pep5, stronger effect = lower value): 0.874 (active)
- normalized growth (S. cerevisiae deletion strains, locus YMR307W, strain GAS1, stronger effect = lower value): 0.768
- normalized growth (S. cerevisiae deletion strains, locus YNL067W, strain RPL9B, stronger effect = lower value): 0.953
- normalized growth (S. cerevisiae deletion strains, locus YNL071W, strain lat1, stronger effect = lower value): 0.919
- normalized growth (S. cerevisiae deletion strains, locus YNL128W, strain TEP1, stronger effect = lower value): 0.935
- normalized growth (S. cerevisiae deletion strains, locus YNL209W, strain ssb2, stronger effect = lower value): 0.452 (active)
- normalized growth (S. cerevisiae deletion strains, locus YNL233W, strain BNI4, stronger effect = lower value): 0.894
- normalized growth (S. cerevisiae deletion strains, locus YNL248C, strain rpa49, stronger effect = lower value): 0.889
- normalized growth (S. cerevisiae deletion strains, locus YNL250W, strain rad50, stronger effect = lower value): 0.986
- normalized growth (S. cerevisiae deletion strains, locus YNL271C, strain bni1, stronger effect = lower value): 0.998
- normalized growth (S. cerevisiae deletion strains, locus YNL298W, strain CLA4, stronger effect = lower value): 1.01
- normalized growth (S. cerevisiae deletion strains, locus YNL307C, strain MCK1, stronger effect = lower value): 1.02
- normalized growth (S. cerevisiae deletion strains, locus YNL322C, strain KRE1 (second series), stronger effect = lower value): 0.967
- normalized growth (S. cerevisiae deletion strains, locus YNL322C, strain KRE1, stronger effect = lower value): 0.952
- normalized growth (S. cerevisiae deletion strains, locus YNR049C, strain mso1, stronger effect = lower value): 0.947
- normalized growth (S. cerevisiae deletion strains, locus YNR052C, strain pop2, stronger effect = lower value): 0.991
- normalized growth (S. cerevisiae deletion strains, locus YOL006C, strain TOP1, stronger effect = lower value): 0.624
- normalized growth (S. cerevisiae deletion strains, locus YOL012C, strain htz1): 0.669
- normalized growth (S. cerevisiae deletion strains, locus YOL147C, strain pex11, stronger effect = lower value): 1.01
- normalized growth (S. cerevisiae deletion strains, locus YOR001W, strain rrp6, stronger effect = lower value): 0.845 (active)
- normalized growth (S. cerevisiae deletion strains, locus YOR061W, strain CKA2, stronger effect = lower value): 0.934
- normalized growth (S. cerevisiae deletion strains, locus YOR069W, strain VPS5, stronger effect = lower value): 0.966
- normalized growth (S. cerevisiae deletion strains, locus YOR070C, strain gyp1, stronger effect = lower value): 0.878 (active)
- normalized growth (S. cerevisiae deletion strains, locus YOR080W, strain dia2, stronger effect = lower value): 0.813 (active)
- normalized growth (S. cerevisiae deletion strains, locus YOR083W, strain WHI5, stronger effect = lower value): 0.749 (active)
- normalized growth (S. cerevisiae deletion strains, locus YOR106W, strain vam3, stronger effect = lower value): 0.407 (active)
- normalized growth (S. cerevisiae deletion strains, locus YOR136W, strain idh2, stronger effect = lower value): 1.01
- normalized growth (S. cerevisiae deletion strains, locus YOR144C, strain elg1, stronger effect = lower value): 1.02
- normalized growth (S. cerevisiae deletion strains, locus YOR184W, strain ser1, stronger effect = lower value): 0.993
- normalized growth (S. cerevisiae deletion strains, locus YOR265W, strain rbl2, stronger effect = lower value): 0.883 (active)
- normalized growth (S. cerevisiae deletion strains, locus YOR270C, strain vph1, stronger effect = lower value): 0.484 (active)
- normalized growth (S. cerevisiae deletion strains, locus YOR290C, strain snf2, stronger effect = lower value): 0.701 (active)
- normalized growth (S. cerevisiae deletion strains, locus YOR316C, strain cot1, stronger effect = lower value): 1.05
- normalized growth (S. cerevisiae deletion strains, locus YPL051W, strain arl3, stronger effect = lower value): 0.521 (active)
- normalized growth (S. cerevisiae deletion strains, locus YPL078C, strain atp4, stronger effect = lower value): 0.796 (active)
- normalized growth (S. cerevisiae deletion strains, locus YPL106C, strain sse1, stronger effect = lower value): 0.77 (active)
- normalized growth (S. cerevisiae deletion strains, locus YPL240C, strain hsp82, stronger effect = lower value): 0.83 (active)
- normalized growth (S. cerevisiae deletion strains, locus YPL241C, strain CIN2, stronger effect = lower value): 0.989
- normalized growth (S. cerevisiae deletion strains, locus YPR119W, strain clb2, stronger effect = lower value): 1.03
- normalized growth (S. cerevisiae deletion strains, locus YPR141C, strain kar3, stronger effect = lower value): 0.997
- normalized growth (S. cerevisiae deletion strains, locus YPR163C, strain tif3, stronger effect = lower value): 1.01
- normalized growth (S. cerevisiae deletion strains, locus YPR167C, strain met16, stronger effect = lower value): 1
- normalized growth (S. cerevisiae deletion strains, strain wtn01, stronger effect = lower value): 0.996
- normalized growth (S. cerevisiae strains, strain wild type, stronger effect = lower value): 0.929
